D1 ag: human D1 receptor agonism; P21728; activation, % at 2 µM; 1% of 360,000 active; HEK293 T-REx D1 cells, calcium flux, agonist mode; in the data active means activation above about 30%; further: 0% is about no effect
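Inducible HEK293 T-REx D1 cells, force-coupled to calcium signalling, were plated at 4000 cells/well with tetracycline and held overnight at 30 C. After no-wash calcium dye loading, compound-evoked calcium rise over 180 s flagged agonists.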
DRD3 antagonist: blocks the human D3 dopamine receptor. max response, negative = inhibition, %. P35462. 2.5% of 360,000 active. D3R cells, DiscoveRx beta-arrestin luminescence, antagonist mode; hits give low values; in the data active means max response below about -50%; inconclusive means no clear call, values can overlap the other calls; further: on the % scale 0 is the no-effect control and ±100 the full control effect
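Cells plated overnight at 1500 cells/well, then exposed to library compounds with dopamine controls for 90 minutes at 37 degrees C. DiscoveRx reagent added for 30–60 minutes at room temperature; luminescence read, quantitative HTS format.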
DRD3 agonist: activates the human D3 dopamine receptor | max activation, % | D3R DiscoveRx beta-arrestin cells, luminescence, 90 min | AID 652048 | 0.58% of 410,000 active; in the data active means max activation above about 30%; further: 0% is about no effect
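Agonist-mode cell screen: cells plated at 1500/well and incubated overnight at 37 °C, then exposed to library compounds for 90 min at 37 °C. Detection reagent was added for 30–60 min at room temperature, and luminescence was read.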
D1 PAM: enhances dopamine response at the human D1 receptor. potentiation, % at 10 µM. P21728. 0.036% of 360,000 active. HEK293 TREx D1 cells, calcium flux, dopamine EC20 potentiation; in the data active means potentiation above about 30%; further: 0% is about no effect
ERG-DNA inh: inhibitors of human ERG Ets domain-DNA interaction; fluorescence polarization, His-ERG Ets domain / labelled DNA; 0.028% of 370,000 active; P11308; Potency, µM (series often up to 76.9 µM), for the others: at the top dose FP activity, negative = inhibition, usual class: inhibitors; AID 624246; active means well fitted inhibition curve with a large enough effect in the polarisation, with a control signal flat; inconclusive means small, poorly fitted or top-dose-only effect, or effect the other way, or a change in a side signal; inactive means no such curve, though single readings can be large or run the other way; the % refers to the polarisation;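 further: polarization taken with two DNA probes labelled with fluorescein and Texas red; potency means the concentration at half of the fitted maximal effect; % of control where 0% means no effect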
Target sequence (P11308 whole entry, looked up, the tested form may be a part): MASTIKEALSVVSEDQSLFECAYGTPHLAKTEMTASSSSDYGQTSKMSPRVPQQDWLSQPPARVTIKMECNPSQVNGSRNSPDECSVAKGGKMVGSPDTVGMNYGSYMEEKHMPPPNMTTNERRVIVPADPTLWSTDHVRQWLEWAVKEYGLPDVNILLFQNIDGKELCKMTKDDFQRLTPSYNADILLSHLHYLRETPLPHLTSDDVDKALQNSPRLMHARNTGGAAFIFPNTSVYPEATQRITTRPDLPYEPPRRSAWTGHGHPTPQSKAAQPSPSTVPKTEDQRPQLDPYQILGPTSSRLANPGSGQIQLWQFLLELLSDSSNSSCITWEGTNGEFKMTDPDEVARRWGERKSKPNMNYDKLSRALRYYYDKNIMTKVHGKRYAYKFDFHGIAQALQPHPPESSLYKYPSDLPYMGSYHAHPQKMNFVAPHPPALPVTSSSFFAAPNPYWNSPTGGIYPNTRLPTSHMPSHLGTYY
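His-tagged ERG Ets domain (1 uM in the protein solution; 300mM KCl, 50mM Tris-HCl, 1mM EDTA, 1mM DTT, pH 7.5) received compound, then a probe mix of 5 nM fluorescein-DNA and 100nM Texas-615-DNA. Fluorescence polarization was read for both dyes.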
D1 antagonist: blocks dopamine activation of the human D1 receptor. HEK293 TREx D1 cells, calcium flux, dopamine EC80; hits give low values. 3.2% of 360,000 active. activity change, negative = inhibition, % at 10 µM. P21728; in the data active means activity change below about -30%; further: on the % scale 0 is the no-effect control and ±100 the full control effect
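Cells carrying a force-coupled, tetracycline-inducible human D1 receptor report calcium flux. Each well gets a 10 s baseline, compound with 180 s monitoring, then an EC80 dopamine stimulus with a second 180 s kinetic read.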
The depositor's hits bear a star; ? = inconclusive; · = not tested or not shown; [ ] = another dose, or the depositor's remark. A selection: hits, their analogues and other compounds. The true share with any hit is near 6.1%.

SMILES	D1 ag	DRD3 antagonist	DRD3 agonist	D1 PAM	ERG-DNA inh	D1 antagonist
O=C(c1cccc(Cl)c1)C1CCCN(S(=O)(=O)c2ccccc2)C1 (stereo not drawn)	0	21	4	-3	20%	-54*
O=C(NC1CCCCNC1=O)c1ccc(Cl)cc1 (stereo not drawn)	2	-5	9	-4	-5%	13
Nc1cc(=O)[nH]c(SCC(=O)Nc2cccnc2Cl)n1	3	-13	-9	·	2%	3
Cc1ccc(NP(=O)(Nc2ccc(C)cc2)Nc2ccc(C)cc2)cc1	-1	-11	-15	1	-2%	11
O=C(NCCCN1CCN(c2cccc(Cl)c2)CC1)c1ccc2nc(Cc3ccccc3)oc2c1	18	·	-7	-5	9%	-33*
NC(c1ccc(F)c(F)c1)c1nc(-c2cc(F)cc(F)c2)cs1 (stereo not drawn)	·	-72*	9	·	·	·
Cc1ccccc1C(=O)Nc1sc2c(c1C(=O)O)CCC(C(C)(C)C)C2 (stereo not drawn)	0	·	6	0	2%	-15
O=C(Nc1ccc(S(=O)(=O)Nc2nccs2)cc1)c1cc(-c2ccccc2Cl)nc2ccccc12	6	-85*	2	1	4%	25
O=C1CSC(c2ccccc2F)N1CCN1CCCCC1 (stereo not drawn)	0	-86*	-6	1	1%	3
Cc1ccc(OC(=O)C2c3ccccc3Oc3ccccc32)cc1C	32*	7	9	-4	-1%	-12
O=C(O)c1nn(CCOc2ccccc2F)c(=O)c2ccccc12	3	?	-19	2	14%	12
O=C(NCc1ccccc1CN1CCCC1)C1CCN(S(=O)(=O)c2ccc(F)c(F)c2)CC1	1	16	1	-10	8%[15.4 µM]	-17
Cc1ccn2c(-c3csc(NCc4ccco4)n3)c(C)nc2c1	8	0	-8	-11	-2%	-42*
Nc1nc(-c2ccc(F)cc2)cc(C(F)(F)F)n1	-2	-23	-2	2	-2%	19
COc1cccc(N2CCN(C(=O)c3cc4cc5cc(C)ccc5nc4s3)CC2)c1	1	·	-4	-2	-2%	-16
O=C(CN1CCC(n2nnc3cc(F)ccc32)CC1)N1CCCc2ccccc21	1	-54*	0	-1	-6%	-21
CCOc1ccc(/C=N/NC(=O)CC(=O)Nc2ccc(Cl)c(Cl)c2)cc1	2	3	2	-6	-6%	-13
COc1ccc(CC(=O)NNC(=O)CCc2ccccc2)cc1OC	4	12	6	-5	-9%	-34*
O=C(Nc1ccccc1N1CCOCC1)c1cccnc1	1	5	8	-11	-5%	-79*
NC(=O)C1CCN(C(=O)C(=O)c2cn(CC(=O)N3CCCCCC3)c3ccccc23)CC1	6	-4	-4	-3	1%	7
Cc1ccc(C(=O)Nc2nc3ccccc3n2CCN2CCCC2)cc1	0	-61*	-25	-2	2%	2
Cc1oc2cc3oc(=O)c(CCC(=O)N(C)CC(=O)O)c(C)c3cc2c1C	2	-67*	3	-2	-3%	3
CCC(C)NC(=O)CCSc1nc(-c2ccc(OC)cc2)cc(C(F)(F)F)n1 (stereo not drawn)	23	·	2	-6	-1%	-3
Cc1cc(C)cc(NC(=O)CN2CCN(c3ccccn3)CC2)c1	-2	-21	-17	-8	-2%	-28
CC1=C(C(=O)NCc2ccc(Cl)cc2)C2(CCCCCC2)OC1=O	45*	·	-12	4	2%	8
SMILES	D1 ag	DRD3 antagonist	DRD3 agonist	D1 PAM	ERG-DNA inh	D1 antagonist
O=C(O)C1C2CCC(CC2)C1C(=O)N1CCN(Cc2ccc(F)cc2)CC1 (stereo not drawn)	-3	-14	-3	-8	-5%	-8
O=C(Nc1ccc2c(c1)OCO2)C1CC(c2cccc(Br)c2)=NO1 (stereo not drawn)	2	-18	6	-11	-5%	-38*
COCCN(CC(=O)Nc1cccc(C)c1C)C(=O)C1CCN(S(=O)(=O)c2ccccc2)CC1	·	-7	3	·	-15%[15.4 µM]	·
Cc1ccc(NC(=O)CN2CCC(C(=O)c3ccc(F)cc3)CC2)cc1	0	-69*	-10	-8	-15%	-11
CCCCCNC(=O)c1cc(S(=O)(=O)N2CCCCC2)ccc1F	2	-5	-3	-2	2%	-62*
CC(C)(C)OC(=O)N[C@@H](Cc1ccccc1)c1nnc(S(=O)(=O)Cc2cccc(F)c2)o1	6	-4	-22	-8	-1%	-29
CCCn1c2ccccc2c2cnn(CC(=O)NCCCN3CCCCC3)c(=O)c21	-1	-29	-17	0	-14%	-2
CCCn1c(-c2cccs2)nc2c1c(=O)[nH]c(=O)n2Cc1ccccc1	1	-8	-5	-5	11%	-27
CCCn1ccc2c(OCC(=O)Nc3ccccc3OCC)cccc2c1=O	4	·	6	2	1%	·
COC(=O)COc1ccc2c(-c3ccc(OC)cc3)cc(=O)oc2c1	-2	-25	-10	-4	3%	·
CC(=O)c1ccc(NC(=S)NCCc2cccc(Cl)c2)cc1	22	-27	-15	-6	-2%	-37*
COC(=O)c1ccc(NC(=O)COc2ccc([N+](=O)[O-])cc2)cc1	18	5	-5	-4	6%	-35*
COc1ccc(NC(=O)Nc2c[nH]c(=O)[nH]c2=O)cc1OC	5	8	7	-2	14%	6
COc1cc(Cl)c(CNC[C@H]2O[C@@H](n3ccc(=O)[nH]c3=O)[C@H](O)[C@@H]2O)c(Cl)c1O	·	0	-49	·	6%	·
CCCCn1nnnc1C1(C)CCC(=O)N1CCCn1ccnc1 (stereo not drawn)	·	-106*	-13	·	·	·
Cc1ccccc1OCCC(=O)OCC(=O)Nc1ccc(C(N)=O)cc1	3	-20	-4	0	3%	-27
O=C1N=NC(=O)N1c1ccccc1	2	22	17	-2	?	13
CCOC(=O)C1=C(O)c2ccccc2C(=O)/C1=C\c1ccc(CC)cc1	12	-70*	-39	-6	5%	-7
Nn1c(Cc2cccc3ccccc23)n[nH]c1=S	0	-22	-2	-4	-10%	48

Screens as filed in PubChem.
